# Source: PubChem BioAssay (National Center for Advancing Translational Sciences (NCATS))
# Marburg entry inh: Marburg virus entry inhibition. Marburg virus pseudotyped entry inhibition, cell reporter. Potency, µM (doses to about 37.8 µM), without a hit: top-dose activity change, negative = inhibition, usual class: inhibitors. 1.8% of 300,000 active. AID 540276; calls by dose curve; tested in HEK293 cells; further: potency means the concentration at half of the fitted maximal effect
# HCMV inh: inhibitors of human cytomegalovirus; HFF cells, HCMV-luciferase reporter, 72 h; active compounds read low; activity change, negative = inhibition, % at 57.5 µM; 4.5% of 410,000 active; in the data active means activity change below about -60%; inconclusive means no clear call, values can overlap the other calls; inactive means above about -39%
#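 Compounds were evaluated in HFFs infected with an HCMV luciferase reporter virus (MOI 1 PFU/cell). Luciferase in lysates collected 72 h post infection served as the replication measure.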
# FMDV inh: foot and mouth disease virus antiviral activity; FMDV antiviral cell-based qHTS; Potency, µM (top dose mostly 57.9 µM), without a hit: at the top dose activity change, negative = inhibition, usual class: inhibitors; 1.2% of 410,000 active; calls by dose curve; tested in HEK293T cells; further: read-out not given here; potency means the concentration at half of the fitted maximal effect; nearly all actives have a fitted effect of over 45% in size
# Lassa entry inh: inhibitors of Lassa virus binding or cell entry. Lassa virus pseudotype entry inhibition, cell reporter. Potency, µM (series often up to 37.9 µM), inactives show top-dose activity change, negative = inhibition, usual class: inhibitors. 1.2% of 300,000 active; calls by dose curve; tested in HEK293 cells; further: potency means the concentration at half of the fitted maximal effect; nearly all actives have a fitted effect of over 50% in size
# The depositor's hits bear a star; u = inconclusive; x = not tested or not shown; ! = a repeat was not active; [ ] = another dose, or the depositor's remark. The list is not random: actives were taken first. Their share in the collection is about 6.2%. On the % scale 0 is the no-effect control and ±100 the full control effect.
SMILES,Marburg entry inh,HCMV inh,FMDV inh,Lassa entry inh
Cc1n[nH]c(C)c1CCCCOc1ccccc1,-21%[46.1 µM],-82*,u,10%
COc1ccc(-c2csc(NC(=O)c3ccccc3F)n2)cc1,x,-38,60%,x
CCc1ccc(CN(Cc2cn[nH]c2-c2ccc(OC)cc2)C(=O)Nc2ccc(Br)cc2)cc1,0%[46.1 µM],-25,u,4%[46.1 µM]
CCC1(c2cccc(Cl)c2)NC(=O)N(Cc2cc(C(=O)OC)c(C)o2)C1=O (configuration not stated),-4%,22,28µM*,-8%
CCN1C(=NCCc2ccccn2)NC(c2cccc(C(F)(F)F)c2)C(C(=O)OC)=C1C (configuration not stated),-20%[14.2 µM],x,x,u
Clc1ccc(C2=NNC(=NCc3ccccc3)SC2)cc1,u,-79*,33%,20%
CC(=O)N1CCOc2ccc(S(=O)(=O)NCC3CCC(C(=O)Nc4ccc(C)cn4)CC3)cc21 (configuration not stated),u,-68*,u,u
CN(C)S(=O)(=O)c1ccc(Cl)c(NC(=O)CN2CCc3ccccc3C2)c1,u,-64*,-9%,u
N#C/C(=C\c1ccc(O)c(O)c1)C(=O)OCCc1cccs1,x,x,-4%,x
CCn1c(=O)c([N+](=O)[O-])c(Cl)c2ccccc21,u,248,22µM*,u
Cc1nn(C)c(Nc2ccc(Br)cc2)c1Br,-22%[46.1 µM],-83*,u,x
O=C(NCCc1ccc(Cl)cc1)C(=O)NCC(c1ccco1)S(=O)(=O)c1ccc(Cl)cc1 (configuration not stated),x,-81*,-38%,-20%[46.1 µM]
C=CCn1c(O)c(C2=c3ccccc3=NC2=O)c2ccccc21,u,10,28µM*,u
Cc1cc(C(=O)COC(=O)C2=COCCO2)c(C)n1-c1ccccc1,5.6µM*,u,u,2.2µM*
O=C1C(n2ccc3ccccc32)c2cccc(F)c2N1Cc1ccc(Cl)nc1 (configuration not stated),x,-13,x,x
CCn1c(-c2cccnc2)nc2cc(NC(=O)COC)cc(C(=O)N3CCOc4ccccc4C3)c21,x,x,2%,x
COCCn1c(C)cc(/C=C2/NC(=O)N(c3cccc(Cl)c3)C2=O)c1C,x,-66*,-21%,x
COc1cc(CCC(=O)Nc2ccc(C)c(S(=O)(=O)N3CCCCCC3)c2)cc(OC)c1OC,u,-70*,18µM*,u
CNS(=O)(=O)c1cn(CC(=O)N2CCN(c3cccc(C)c3C)CC2)cc1S(=O)(=O)NC,x,u,-15%,-20%[46.1 µM]
Cc1ncc2c(c1CNC(=O)/C=C/c1cccs1)CCN(C(=O)C1CC(=O)OC13CCCCC3)C2 (configuration not stated),x,x,-1%,x
O=[N+]([O-])c1ccc2c(c1)C(=NO)c1cc(F)ccc1-2,-17%,-95*,-20%,-5%
CCOC(=O)c1cnc(Nc2nc3ccccc3o2)nc1CSC(=S)N(CC)CC,1%,-64*,2%,u
CCS(=O)(=O)c1ncc(Cl)c(C(=O)Nc2ccc(C)cc2)n1,7.9µM*,-100*,14µM*,u
COc1cc(-c2nc(-c3cccc(C(F)(F)F)c3)no2)cc(OC)c1OC,u,-13,u,-18%
COc1ccc(Nc2nc(N3CCCC3)nc3ccccc23)c(OC)c1,u,u,x,16µM*
SMILES,Marburg entry inh,HCMV inh,FMDV inh,Lassa entry inh
Cc1cccc(N/N=C(\C(N)=O)C2=NC(C)(C)Cc3ccccc32)c1,u,-98*,25µM*,6.3µM*
NS(=O)(=O)c1ccc(NCc2cc(Cl)ccc2OCc2ccccc2F)cc1,-4%,-61*,u,-25%
CCCCOC(=O)/C(C#N)=C/c1ccc(-c2ccc(Br)cc2)o1,x,6,9%,-1%[46.1 µM]
COc1ccc(-c2cn(CCC(=O)O)c(=O)cn2)cc1,x,-13,x,x
O=C1C[C@@H](c2ccccc2)[C@H](c2ccc(Br)cc2)O1,-17%[14.2 µM],x,x,x
CCOC(=O)C1CSCCS(=O)(=O)N1Cc1ccc(Br)cc1 (configuration not stated),x,-16,x,-1%[46.1 µM]
CCc1c(C)nc2ncnn2c1NCCc1ccc(Cl)cc1,u,u,14µM*,u
O=C1CCCN2N=C(SCC(=O)Nc3ccc(Cl)cc3)SC2=N1,0%[46.1 µM],-35,-7%,u
COc1ccc(CNC(=O)c2cc3cc4ccc(C)cc4nc3o2)cc1,u,-11,19%,u
C[C@@H]1CN([C@H](C)CO)C(=O)CCCn2cc(nn2)CO[C@H]1CN(C)S(=O)(=O)c1ccc(Oc2ccccc2)cc1,x,20,0%,x
COc1cccc(CN2C(=O)[C@H]3Cc4c([nH]c5ccccc45)C(C)(C)N3C2=O)c1,x,-19,35µM*,x
